Compound activity from PubChem BioAssay.
The list is not random: actives were taken first. Their share in the collection is about 3.7%.
tim10-1 inh – growth inhibitors of tim10-1 mutant yeast. S. cerevisiae tim10-1 ts strain growth, BacTiter-Glo, 24 h. inhibition, % at 20 µM. 330,000 compounds, 2.2% hits;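 active means inhibition of at least 40%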;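 further: mutant grown at 25 °C; 0% = DMSO wells with yeast and 100% = wells holding no yeast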
TIM10 inh – TIM10 yeast growth inhibition; S. cerevisiae TIM10 strain growth, BacTiter-Glo luminescence, 24 h; inhibition, % at 10 µM; 330,000 compounds, 1.4% hits; AID 463195;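 active means inhibition of 40% or more at the single tested concentration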;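 further: wild-type TIM10 isogenic control strain grown at permissive 25 °C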
PfHsp90 yeast 2 – reduces growth (ATP signal) of yeast expressing P. falciparum Hsp90; S. cerevisiae expressing PfHsp90, BacTiter-Glo ATP, 48 h; yeast lacking PDR1 and PDR3 efflux regulators; inhibition, % at 9.4 µM; 310,000 compounds, 0.32% hits; AID 504621;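 active means every replicate shows inhibition above about 80%, whatever the replicate mean, limit read from the data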;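 further: 0% = DMSO neutral controls and 100% = 20 µM radicicol positive controls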
tim23-1 inh – growth inhibitors of tim23-1 mutant yeast; S. cerevisiae tim23-1 growth, BacTiter-Glo luminescence, 24 h; 330,000 compounds, 1.3% hits; AID 463212; inhibition, % at 20 µM;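 active means growth inhibition of the mutant yeast at or above 50%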;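 further: temperature-sensitive mutant grown at 25 °C; plate controls were DMSO-treated mutant yeast for no effect and medium wells lacking yeast for full effect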
NLRP3 yeast inh – inhibitors of NALP3 inflammasome in yeast; AID 2825; 330,000 compounds, 0.39% hits; Yeast reconstituted NLRP3/ASC/caspase-1, beta-gal luminescence, 24 h; inhibition, % at 10 µM;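 active means inhibition of 50% or more; inactive means inhibition below 50%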;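 further: plate controls were induced DMSO wells for no effect and uninduced yeast grown without galactose for full effect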
tim10-1 conf – tim10-1 yeast growth inhibition, confirmed. shares compounds with tim10-1 inh. S. cerevisiae tim10-1 ts strain growth, BacTiter-Glo, 24 h. inhibition, % at 20 µM. 7,400 compounds, 56% hits. AID 463213;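 active means inhibition of yeast growth at or above a set limit in either of two repeat tests at 20 µM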;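 further: tim10-1 mutant grown at permissive 25 °C to find synthetic lethal compounds; 0% = DMSO yeast wells and 100% = medium wells without yeast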
TIM10 conf – confirmation of TIM10 yeast growth inhibitors; S. cerevisiae tim10 strain growth, BacTiter-Glo luminescence, 24 h; inhibition, % at 10 µM; shares compounds with TIM10 inh; 4,600 compounds, 63% hits;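 active means inhibition of yeast growth at or above a set limit in either of two replicates at 10 µM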;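 further: this counterscreen used the strain with wild-type TIM10; 0% = yeast with DMSO and 100% = medium wells lacking yeast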
tim23-1 conf – tim23-1 yeast growth inhibition, confirmed | AID 463218 | shares compounds with tim23-1 inh | 4,400 compounds, 83% hits | S. cerevisiae tim23-1 growth, BacTiter-Glo luminescence, 24 h | inhibition, % at 20 µM;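 active means inhibition above about 39% in either of two replicate wells at 20 µM, limit read from the data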;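 further: temperature-sensitive tim23-1 mutant grown at 25 °C; 0% = DMSO wells with yeast and 100% = medium wells without yeast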
* hit, by the source's call.

Results for Cc1nn2c(NCc3ccccn3)cc(C(C)(C)C)nc2c1-c1ccccc1 ?
tim10-1 inh: 62*; TIM10 inh: 56*; PfHsp90 yeast 2: 120*; tim23-1 inh: 58*; NLRP3 yeast inh: 8; tim10-1 conf: 37*; TIM10 conf: 72*; tim23-1 conf: 62*

Results for Cc1ccc(/C=N/n2c(-c3ccccc3)n[nH]c2=S)cc1 ?
tim10-1 inh: -4; TIM10 inh: -9; PfHsp90 yeast 2: 12; tim23-1 inh: 11; NLRP3 yeast inh: 41

What do the screens show for `Cc1cc(C)nc(S/C=C/C(=O)c2ccccc2F)n1`?
tim10-1 inh: 43*; TIM10 inh: 53*; PfHsp90 yeast 2: -10; tim23-1 inh: 64*; NLRP3 yeast inh: 33; tim10-1 conf: 28; TIM10 conf: 53*; tim23-1 conf: 63*

How did CCC(=O)/C=C1/Sc2ccc(OC)cc2N1CCO do in these assays?
tim10-1 inh: 1; TIM10 inh: -1; PfHsp90 yeast 2: 18; tim23-1 inh: 9; NLRP3 yeast inh: 5

How did CCCn1nc(NS(=O)(=O)c2cccc3nonc23)c2cc3cccc(C)c3nc21 do in these assays?
tim10-1 inh: 21; TIM10 inh: 15; PfHsp90 yeast 2: -1; tim23-1 inh: 40; NLRP3 yeast inh: 3

Results for CC12CCC(C/C1=N/OC(=O)c1cccc([N+](=O)[O-])c1)C2(C)C (centres undefined) ?
tim10-1 inh: 42*; TIM10 inh: 62*; PfHsp90 yeast 2: -30; tim23-1 inh: 70*; NLRP3 yeast inh: 13; tim10-1 conf: 66*; TIM10 conf: 72*; tim23-1 conf: 75*

What do the screens show for `O=C(NCc1cccc(OC(F)(F)F)c1)C1CCC(=O)N(Cc2cccc(F)c2)C1` (centres undefined)?
tim10-1 inh: 11; TIM10 inh: 7; PfHsp90 yeast 2: -4; tim23-1 inh: 12; NLRP3 yeast inh: 11

What do the screens show for `O=S(=O)(CS(=O)(=O)c1ccccc1)c1ccccc1`?
PfHsp90 yeast 2: -26

Results for N#C/C(=C\c1cc(Cl)cc(Cl)c1O)C(=O)NC1CCCCC1 ?
tim10-1 inh: 49*; TIM10 inh: 38; PfHsp90 yeast 2: -21; tim23-1 inh: 54*; NLRP3 yeast inh: 6; tim10-1 conf: 29; tim23-1 conf: 58*

How did C=CCN1C(=O)c2ccc(C(=O)Nc3ccccn3)cc2C1=O do in these assays?
tim10-1 inh: 12; TIM10 inh: 11; PfHsp90 yeast 2: 1; tim23-1 inh: 11; NLRP3 yeast inh: 9

Results for Cc1ccc(O)c(C=Nc2cc(C)ccc2O)c1 ?
tim10-1 inh: 5; TIM10 inh: -8; PfHsp90 yeast 2: -7; tim23-1 inh: 16; NLRP3 yeast inh: 7

What do the screens show for `O=C(/C=C/c1ccc2c(c1)OCCCO2)c1ccccc1O`?
tim10-1 inh: 53*; TIM10 inh: 60*; PfHsp90 yeast 2: 32; tim23-1 inh: 50*; NLRP3 yeast inh: 29; tim10-1 conf: 46*; TIM10 conf: -8; tim23-1 conf: 35

Results for CN(C)CCCN(C(=O)c1ccc(S(=O)(=O)N2CCc3ccccc3C2)cc1)c1nc2ccc(F)cc2s1 ?
tim10-1 inh: 59*; TIM10 inh: 57*; tim23-1 inh: 30; NLRP3 yeast inh: 27; tim10-1 conf: 36*; TIM10 conf: 45*

Results for CSc1ncccc1C(=O)N1CCN(S(=O)(=O)c2ccc3c(c2)OCCO3)CC1 ?
tim10-1 inh: 12; TIM10 inh: 9; tim23-1 inh: 15; NLRP3 yeast inh: 16

What do the screens show for `COc1cc(COc2ccc(S(=O)(=O)N3CCOCC3)cc2[N+](=O)[O-])ccc1OC(F)F`?
PfHsp90 yeast 2: 2

What do the screens show for `O=C(N/N=C/c1ccc([N+](=O)[O-])o1)c1ccc2c(c1)OCO2`?
tim10-1 inh: 64*; TIM10 inh: 64*; PfHsp90 yeast 2: 25; tim23-1 inh: 79*; NLRP3 yeast inh: 20; tim10-1 conf: 60*; TIM10 conf: 52*; tim23-1 conf: 23

What do the screens show for `O=c1oc2ccccc2nc1/C=C(O)/C=C/c1ccc(F)cc1`?
tim10-1 inh: 41*; TIM10 inh: 56*; PfHsp90 yeast 2: 38; tim23-1 inh: 64*; NLRP3 yeast inh: 5; tim10-1 conf: 59*; TIM10 conf: 58*; tim23-1 conf: -13

What do the screens show for `CCOC(=O)C(=CNc1ccc(Cl)cn1)C(=O)OCC`?
tim10-1 inh: -2; TIM10 inh: -18; PfHsp90 yeast 2: 10; tim23-1 inh: -7; NLRP3 yeast inh: 34

Results for CCCCN1C(=O)C(=Nc2cccc3cnccc23)c2ccccc21 ?
tim10-1 inh: 45*; TIM10 inh: 42*; PfHsp90 yeast 2: -22; tim23-1 inh: 71*; NLRP3 yeast inh: 3; tim10-1 conf: 46*; TIM10 conf: 35*; tim23-1 conf: 67*

How did CCC1C(=O)NCCN1C(=O)c1cccc(OC2CCN(S(=O)(=O)N(C)C)CC2)c1 (centres undefined) do in these assays?
tim10-1 inh: 7; TIM10 inh: 2; PfHsp90 yeast 2: 31; tim23-1 inh: -11; NLRP3 yeast inh: 22

What do the screens show for `CC1CCC(=C(C#N)C(=O)Nc2cccc(Cl)c2)CC1` (centres undefined)?
tim10-1 inh: 45*; TIM10 inh: 35; PfHsp90 yeast 2: -21; tim23-1 inh: 60*; NLRP3 yeast inh: 14; tim10-1 conf: 42*; tim23-1 conf: 51*

Results for COc1ccc(CN2C(=O)C(C)=C(C)C2OC)cc1 (centres undefined) ?
tim10-1 inh: 8; TIM10 inh: 8; PfHsp90 yeast 2: 0; tim23-1 inh: 17; NLRP3 yeast inh: 13

Results for Cc1[nH]n(-c2ccccc2)c(=O)c1C(C[N+](=O)[O-])c1ccc(F)cc1 (centres undefined) ?
tim10-1 inh: 60*; TIM10 inh: 48*; PfHsp90 yeast 2: 18; tim23-1 inh: 83*; NLRP3 yeast inh: 31; tim10-1 conf: 41*; TIM10 conf: 12; tim23-1 conf: 64*

How did Cc1c2ccccc2nc2c(F)c(N(C)C)c(F)c(F)c12 do in these assays?
tim10-1 inh: 21; TIM10 inh: -1; PfHsp90 yeast 2: -12; tim23-1 inh: 28; NLRP3 yeast inh: 14

How did COc1cc(C2C(C(C)=O)=C(O)C(=O)N2Cc2ccccc2)ccc1O (centres undefined) do in these assays?
tim10-1 inh: 8; TIM10 inh: 2; PfHsp90 yeast 2: -30; tim23-1 inh: 10; NLRP3 yeast inh: 1
